In PubChem BioAssay:
Active and inactive are the calls of the source.

Tests used:
[1] = system: wheat germ agglutinin (Triticum aestivum), Alexa647-labelled; assay: Alexa647-WGA lectin binding to printed small molecules – biochemical, small-molecule microarray, 635/667 nm fluorescence, artefact control for SMM control-protein annotation, profiling panel (AID 1140); details: WGA-A647 binding, 635 nm fluorescence, higher = more signal;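 also: score merges 667 nm feature emission with signal to noise over triplicate slides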
[2] = biological target: Luciferin 4-monooxygenase (Photinus pyralis) (UniProt P08659); assay: inhibition of purified Photinus pyralis luciferase – biochemical, luminescence, purified enzyme, 2006 set, primary screen (AID 1141); details: purified firefly luciferase, SteadyGlo luminescence, 30 min; higher = more signal, called active from +8 up or from −8 down;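 also: cell-free assay with purified firefly luciferase at 100 ng per well in PBS; test concentration not given here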
[3] = system: Wnt5a (protein binding on small-molecule microarray); assay: small molecules binding Wnt5a protein – biophysical, small-molecule microarray, 635/667 nm fluorescence, primary screen (AID 1142); details: 635 nm fluorescence, higher = more signal;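 also: fluorescence read at 667 nm with signal to noise per printed feature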
[4] = ATP-based viability of Huh7 replicon cells – cell-based, CellTiter-Glo luminescence, basal, 48 h, cytotoxicity control for HCV replication inhibitor project, primary screen (AID 1143); details: higher = more signal, called active from +8 up or from −8 down;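 also: Huh7 hepatoma cells carrying a hepatitis C replication reporter with no stimulus; test concentration not given here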
[5] = basal CRE-LacZ reporter activity in PC12 – cell-based, unstimulated, primary screen (AID 1145); details: no forskolin, luminescence, 4.5 h, higher = more signal, called active from +8 up or from −8 down
[6] = forskolin-driven CRE-LacZ activity in PC12 – cell-based, CRE-LacZ reporter, forskolin-stimulated, primary screen (AID 1146); details: luminescence, 4.5 h, higher = more signal, called active from +8 up or from −8 down;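 also: PC12 cells with 6xCRE LacZ reporter stimulated by forskolin 10 µM; beta-galactosidase reporter signal reflecting CREB driven transcription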
[7] = biological target: Streptavidin (Streptomyces avidinii) (UniProt P22629); assay: compounds binding control protein streptavidin – biophysical, small-molecule microarray, 635/667 nm fluorescence, artefact control for SMM compound annotation, primary screen (AID 1147); details: higher = more signal;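 also: signal reflects streptavidin binding to arrayed compounds as a control protein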
[8] = probe aInhba binding on compound microarray – biochemical, small-molecule microarray, 635/667 nm fluorescence, primary screen (AID 1148); details: higher = more signal;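 also: score merges 667nm spot fluorescence with signal-to-noise for antibody binding to printed compounds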
[9] = biological target: Torsin-1A (Homo sapiens) (UniProt O14656); assay: TOR1A wild-type binding on microarray – cell lysate, small-molecule microarray, lysate, 635/667 nm, primary screen (AID 1149); details: COS7 hTOR1A-WT lysate, 635 nm fluorescence, higher = more signal
[10] = biological target: Torsin-1A (Homo sapiens) (UniProt O14656); assay: torsin A mutant lysate binding on microarrays – cell lysate, small-molecule microarray, COS7 lysate, 635/667 nm fluorescence, primary screen (AID 1150); details: COS7 hTOR1A mutant lysate, 635 nm fluorescence, higher = more signal;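 also: score pools 667 nm emission and signal to noise measuring lysate protein binding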
[11] = system: Sonic hedgehog protein (Shh); assay: Sonic hedgehog microarray binding compounds – biochemical, small-molecule microarray, 635/667 nm fluorescence, primary screen (AID 1151); details: 635 nm fluorescence, higher = more signal;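 also: Shh protein binding to compounds spotted on small-molecule microarray slides; score combines spot fluorescence intensity with signal-to-noise across triplicate slides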
[12] = optical density shifts of acrAB sulA E. coli – strain DRC41, OD650, 48 h, E. coli filamentation inducer project, primary screen (AID 1152); details: higher = more signal, called active from +8 up or from −8 down;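 also: E. coli MC1000 strain DRC41 lacking acrAB efflux pump and sulA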
[13] = probe aLefty1 binding on compound microarray – biochemical, small-molecule microarray, 635/667 nm fluorescence, primary screen (AID 1153); details: higher = more signal;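 also: score merges spot fluorescence with signal-to-noise ratio from the scanned slide images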
[14] = plasmodial surface anion channel blockers, osmotic lysis – cell-based, P. falciparum Indochina, OD700, 1 h, primary screen (AID 1154); details: P. falciparum Indochina infected RBC osmotic lysis, higher = more signal, called active from +8 up or from −8 down
[15] = plasmodial surface anion channel blockers, osmotic lysis – cell-based, P. falciparum Indochina, OD700, 2 h, primary screen (AID 1155);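 also: lysis reports solute entry through the parasite surface anion channel PSAC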; details: P. falciparum Indochina infected erythrocytes, higher = more signal, called active from +8 up or from −8 down
[16] = changes in parasitized red cell lysis, either direction – P. falciparum Indochina, OD700, 3 h, PSAC antagonist project, primary screen (AID 1156); details: P. falciparum-infected erythrocytes, osmotic lysis, higher = more signal, called active from +8 up or from −8 down
[17] = plasmodial surface anion channel blockers, osmotic lysis – cell-based, P. falciparum Indochina, OD700, 18 h, primary screen (AID 1157); details: P. falciparum Indochina infected erythrocytes, osmotic lysis OD700, 18 h; higher = more signal, called active from +8 up or from −8 down
[18] = S6 kinase pathway phospho-S6 level changes – cell-based, A549, cytoblot, luminescence, serum-stimulated, primary screen (AID 1158); details: 5 h, higher = more signal;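 also: serum-stimulated A549 lung adenocarcinoma cells; signal is phosphorylated S6 detected by cytoblot immunostaining with HRP secondary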
[19] = biological target: NADPH oxidase 2 (Homo sapiens) (UniProt P04839); assay: compounds shifting NOX2 Amplex Red fluorescence – cell-based, HEK293-NOX2, PMA-stimulated, NOX inhibitor project, primary screen (AID 1159); details: 45 min, higher = more signal, called active from +8 up or from −8 down; also: test concentration not given here
[20] = biological target: NADPH oxidase 4 (Homo sapiens) (UniProt Q9NPH5); assay: compounds shifting NOX4 Amplex Red fluorescence – cell-based, HEK293-NOX4, tetracycline-induced, NOX inhibitor project, primary screen (AID 1160); details: HEK293-NOX4, Amplex Red H2O2 fluorescence, 45 min; higher = more signal, called active from +8 up or from −8 down
Sequence of NADPH oxidase 4 (Homo sapiens) (Q9NPH5 whole entry, looked up): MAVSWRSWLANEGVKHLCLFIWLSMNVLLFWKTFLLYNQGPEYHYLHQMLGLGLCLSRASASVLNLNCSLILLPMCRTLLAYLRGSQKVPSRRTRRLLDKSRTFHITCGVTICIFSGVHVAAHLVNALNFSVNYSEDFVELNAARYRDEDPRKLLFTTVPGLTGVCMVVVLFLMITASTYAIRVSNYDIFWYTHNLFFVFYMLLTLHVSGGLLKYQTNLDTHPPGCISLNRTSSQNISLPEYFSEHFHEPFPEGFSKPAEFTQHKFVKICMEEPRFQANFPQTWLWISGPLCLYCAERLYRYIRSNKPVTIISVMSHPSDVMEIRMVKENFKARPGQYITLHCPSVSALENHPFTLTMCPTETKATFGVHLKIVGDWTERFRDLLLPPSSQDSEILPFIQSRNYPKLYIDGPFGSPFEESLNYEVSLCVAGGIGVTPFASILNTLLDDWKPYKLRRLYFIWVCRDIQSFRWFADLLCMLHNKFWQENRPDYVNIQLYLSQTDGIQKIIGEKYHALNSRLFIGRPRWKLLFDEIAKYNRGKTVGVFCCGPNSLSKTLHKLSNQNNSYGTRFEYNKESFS

Sequence of Luciferin 4-monooxygenase (Photinus pyralis) (P08659 whole entry, looked up): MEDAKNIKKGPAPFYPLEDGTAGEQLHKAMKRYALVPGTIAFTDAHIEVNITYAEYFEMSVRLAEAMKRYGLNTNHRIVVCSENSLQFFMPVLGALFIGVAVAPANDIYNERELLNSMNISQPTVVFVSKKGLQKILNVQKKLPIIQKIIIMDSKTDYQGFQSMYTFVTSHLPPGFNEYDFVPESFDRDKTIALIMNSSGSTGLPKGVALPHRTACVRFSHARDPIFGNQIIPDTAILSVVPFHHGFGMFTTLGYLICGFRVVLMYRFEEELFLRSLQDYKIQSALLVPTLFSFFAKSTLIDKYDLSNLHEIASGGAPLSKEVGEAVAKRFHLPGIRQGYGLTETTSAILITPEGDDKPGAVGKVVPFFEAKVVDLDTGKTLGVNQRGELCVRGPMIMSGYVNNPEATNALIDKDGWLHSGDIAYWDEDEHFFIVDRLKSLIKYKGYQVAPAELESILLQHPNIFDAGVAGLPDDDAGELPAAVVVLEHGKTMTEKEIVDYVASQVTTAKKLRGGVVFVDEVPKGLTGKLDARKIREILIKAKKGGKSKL
Sequence of Torsin-1A (Homo sapiens) (O14656 whole entry, looked up): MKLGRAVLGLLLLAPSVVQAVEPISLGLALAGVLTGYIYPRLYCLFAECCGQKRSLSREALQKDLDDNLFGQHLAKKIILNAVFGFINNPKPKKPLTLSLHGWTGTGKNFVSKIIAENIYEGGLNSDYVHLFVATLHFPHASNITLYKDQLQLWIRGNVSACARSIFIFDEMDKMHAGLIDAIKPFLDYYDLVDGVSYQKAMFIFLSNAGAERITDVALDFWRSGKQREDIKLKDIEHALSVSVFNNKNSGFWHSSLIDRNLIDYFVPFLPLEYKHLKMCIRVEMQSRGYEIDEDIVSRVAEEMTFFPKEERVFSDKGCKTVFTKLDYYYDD
Sequence of NADPH oxidase 2 (Homo sapiens) (P04839 whole entry, looked up): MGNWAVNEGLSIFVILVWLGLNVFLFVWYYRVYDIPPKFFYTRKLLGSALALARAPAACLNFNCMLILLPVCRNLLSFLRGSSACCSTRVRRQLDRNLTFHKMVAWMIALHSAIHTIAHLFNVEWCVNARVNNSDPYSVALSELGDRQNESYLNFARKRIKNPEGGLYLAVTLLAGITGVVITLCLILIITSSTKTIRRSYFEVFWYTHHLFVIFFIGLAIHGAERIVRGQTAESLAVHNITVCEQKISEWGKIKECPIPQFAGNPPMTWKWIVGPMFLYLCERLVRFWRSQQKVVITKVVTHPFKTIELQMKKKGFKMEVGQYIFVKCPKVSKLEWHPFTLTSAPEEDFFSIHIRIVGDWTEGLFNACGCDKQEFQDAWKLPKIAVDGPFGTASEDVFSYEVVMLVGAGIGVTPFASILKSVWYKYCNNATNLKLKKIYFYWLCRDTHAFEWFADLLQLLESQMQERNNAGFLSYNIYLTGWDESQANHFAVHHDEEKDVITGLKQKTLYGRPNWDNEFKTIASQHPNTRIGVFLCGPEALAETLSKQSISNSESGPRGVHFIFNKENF
Sequence of Streptavidin (Streptomyces avidinii) (P22629 whole entry, looked up): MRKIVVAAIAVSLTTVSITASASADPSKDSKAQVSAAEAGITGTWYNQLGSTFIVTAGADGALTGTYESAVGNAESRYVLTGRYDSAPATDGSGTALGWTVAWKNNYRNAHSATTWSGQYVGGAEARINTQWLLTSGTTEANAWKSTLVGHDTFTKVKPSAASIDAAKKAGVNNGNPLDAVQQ

In the case of `CCOC(=O)C[C@H]1[C@H](OC(=O)c2ccc(-c3ccccc3)cc2)[C@@H](NC(=O)c2ccccc2)c2cc(OCCCO)ccc2N1C(=O)c1ccccc1`, the composite z-score [1] is reported as 0.646, the z-score [2] is reported as -0.517 (inactive) and the composite z-score [3] is reported as 0.15. For the same molecule, the z-score [4] was -2.94 (inactive), the z-score [5] was 0.251 (inactive) and the z-score [6] was -0.843 (inactive). The composite z-score [7] was 0.0439, the composite z-score [8] was 0.105 and the composite z-score [9] was 0.217. For the same molecule, the composite z-score [10] was 0.792, the composite z-score [11] was 0.082 and the z-score [12] was 2.36 (inactive). For the same molecule, the composite z-score [13] was 0.167, the z-score [14] was 0.788 (inactive) and the z-score [15] was -0.846 (inactive). For the same molecule, the z-score [16] was -0.0889 (inactive), the z-score [17] was -1.09 (inactive) and the z-score [18] was 1.58. The z-score [19] was 2.09 (inactive) and the z-score [20] was 1.32 (inactive).
With `CN1C=C(C(=O)OCCS(C)(=O)=O)C(C(=O)OCCS(C)(=O)=O)=CC(CCCO)=CC1c1cccs1` (stereo not given) the composite z-score [1] was -0.485, the z-score [2] was -1.52 (inactive) and the composite z-score [3] was 0.131. For the same molecule, the z-score [4] was -0.894 (inactive), the z-score [5] was 5.95 (inactive) and the z-score [6] was -1.56 (inactive). For the same molecule, the composite z-score [7] was -0.0015, the composite z-score [8] was -0.299 and the composite z-score [9] was 0.408. The composite z-score [10] was 0.0286, the composite z-score [11] was 1.05 and the z-score [12] was 0.302 (inactive). For the same molecule, the composite z-score [13] was -0.0011, the z-score [14] was 1.91 (inactive) and the z-score [15] was -1.53 (inactive). For the same molecule, the z-score [16] was -0.727 (inactive), the z-score [17] was -1.71 (inactive) and the z-score [18] was -0.496. For the same molecule, the z-score [19] was 0.92 (inactive) and the z-score [20] was 0.858 (inactive).
In the case of `COC(=O)C(CC#Cc1ccc2c(c1)[C@]1(C(=O)N2)[C@H](C(=O)O)[C@H]2C(=O)O[C@H](c3ccccc3)[C@H](c3ccccc3)N2[C@@H]1c1ccc(OCCO)cc1)C(=O)OC`, the composite z-score [1] is reported as 1.43, the z-score [2] is reported as -4.03 (inactive) and the composite z-score [3] is reported as 0.562. For the same molecule, the z-score [4] was -2.27 (inactive), the z-score [5] was -0.258 (inactive) and the z-score [6] was -1.32 (inactive). The composite z-score [7] was 1.25, the composite z-score [8] was 0.0714 and the composite z-score [9] was 0.734. The composite z-score [10] was 1.06, the composite z-score [11] was 0.969 and the z-score [12] was 3.78 (inactive). For the same molecule, the composite z-score [13] was 0.305, the z-score [14] was 10 (active) and the z-score [15] was 0.0825 (inactive). The z-score [16] was 0.646 (inactive), the z-score [17] was -2.18 (inactive) and the z-score [18] was 2.47. The z-score [19] was 1.39 (inactive) and the z-score [20] was 0.164 (inactive).
In the case of `CC(C)C[C@@H]1NC(=O)[C@@]23C(=O)N[C@@H](Cc4ccccc4)C2[C@H](C)[C@@]2(C)O[C@H]2C3/C=C/CC/C=C/CNC(=O)[C@@H](C)NC1=O` (stereo not given in full), the composite z-score [1] is reported as -0.578, the z-score [2] is reported as -0.8 (inactive) and the composite z-score [3] is reported as 0.298. The z-score [4] was -2.4 (inactive), the z-score [5] was 2.03 (inactive) and the z-score [6] was -1.16 (inactive). For the same molecule, the composite z-score [7] was 0.0315, the composite z-score [8] was -0.16 and the composite z-score [9] was 0.418. The composite z-score [10] was -0.0123, the composite z-score [11] was 1.78 and the z-score [12] was 2.61 (inactive). The composite z-score [13] was -0.0984, the z-score [14] was 1.31 (inactive) and the z-score [15] was 0.548 (inactive). The z-score [16] was 0.224 (inactive), the z-score [17] was 0.5 (inactive) and the z-score [18] was 0.595. For the same molecule, the z-score [19] was 0.649 (inactive) and the z-score [20] was 0.24 (inactive).
In the case of `CCCCCCC#C[Si](O[C@H](c1ccccc1)c1cn(Cc2ccccc2)nn1)(C(C)C)C(C)C`, the composite z-score [1] is reported as -0.349, the z-score [2] is reported as -1.15 (inactive) and the composite z-score [3] is reported as -0.0163. The z-score [4] was -1.53 (inactive), the z-score [5] was -1.23 (inactive) and the z-score [6] was -1.35 (inactive). For the same molecule, the composite z-score [7] was 0.239, the composite z-score [8] was -0.128 and the composite z-score [9] was 0.122. For the same molecule, the composite z-score [10] was 0.345, the composite z-score [11] was 0.609 and the z-score [12] was 3.05 (inactive). The composite z-score [13] was -0.101, the z-score [14] was 1.66 (inactive) and the z-score [15] was -0.226 (inactive). The z-score [16] was -0.0275 (inactive), the z-score [17] was -0.327 (inactive) and the z-score [18] was 0.35. The z-score [19] was -0.941 (inactive) and the z-score [20] was 0.369 (inactive).
With `O=C(O)[C@H]1C[C@H]2C(=O)N[C@@H](Cc3ccccc3)C(=O)N2[C@H]1c1ccc(O)cc1` the composite z-score [1] was 0.302, the z-score [2] was -1.3 (inactive) and the composite z-score [3] was 0.0525. The z-score [4] was -0.423 (inactive), the z-score [5] was 0.826 (inactive) and the z-score [6] was -0.83 (inactive). It also gave a composite z-score [7] of -0.0681, a composite z-score [8] of 0.0228 and a composite z-score [9] of 0.563. For the same molecule, the composite z-score [10] was 0.458, the composite z-score [11] was 1.24 and the z-score [12] was 0.763 (inactive). For the same molecule, the composite z-score [13] was -0.0162, the z-score [14] was 2.03 (inactive) and the z-score [15] was -0.0251 (inactive). For the same molecule, the z-score [16] was -7.14 (inactive), the z-score [17] was -0.139 (inactive) and the z-score [18] was 0.432. For the same molecule, the z-score [19] was 1.53 (inactive) and the z-score [20] was 1.42 (inactive).
For `CC(C)CCC[C@@H](C)[C@H]1CC[C@@]2(C)C3=C(CC[C@]12C)[C@@]1(C)CC[C@H](OC(=O)CCl)C(C)(C)C1CC3` (stereo not given in full), the composite z-score [1] was 0.274, the z-score [2] was -1.28 (inactive) and the composite z-score [3] was 0.109. For the same molecule, the z-score [4] was -0.186 (inactive), the z-score [5] was 1.3 (inactive) and the z-score [6] was -0.731 (inactive). For the same molecule, the composite z-score [7] was 0.0285, the composite z-score [8] was -0.251 and the composite z-score [9] was 0.662. For the same molecule, the composite z-score [10] was 0.358, the composite z-score [11] was 0.588 and the z-score [12] was 3.33 (inactive). For the same molecule, the composite z-score [13] was -0.194, the z-score [14] was -0.0025 (inactive) and the z-score [15] was -0.116 (inactive). For the same molecule, the z-score [16] was -0.417 (inactive), the z-score [17] was 0.01 (inactive) and the z-score [18] was 0.413. For the same molecule, the z-score [19] was -0.776 (inactive) and the z-score [20] was 0.446 (inactive).
With `COCCOC(=O)N1C(=O)[C@@]2(c3cc(C#CC4(O)CCCCCC4)ccc31)[C@H](c1ccc(O)cc1)N1[C@H](c3ccccc3)[C@H](c3ccccc3)OC(=O)[C@H]1[C@@H]2C(N)=O` the composite z-score [1] was 0.706, the z-score [2] was -1.37 (inactive) and the composite z-score [3] was 0.496. For the same molecule, the z-score [4] was -2.03 (inactive), the z-score [5] was -0.168 (inactive) and the z-score [6] was -0.304 (inactive). For the same molecule, the composite z-score [7] was 0.629, the composite z-score [8] was 0.101 and the composite z-score [9] was 0.0241. For the same molecule, the composite z-score [10] was 0.497, the composite z-score [11] was 1.22 and the z-score [12] was 1.91 (inactive). For the same molecule, the composite z-score [13] was 0.181, the z-score [14] was 1.14 (inactive) and the z-score [15] was -1.24 (inactive). For the same molecule, the z-score [16] was -1.54 (inactive), the z-score [17] was -2.13 (inactive) and the z-score [18] was 0.736. For the same molecule, the z-score [19] was 1.97 (inactive) and the z-score [20] was 0.751 (inactive).
